Results reported in PubChem BioAssay AID1159580 (chemical genetic matrix, 2015).
Among all 5,500 compounds or so, about 2,000 (36%) were called active. Another 18% or so got no clear call; they are omitted. Rule as the data show it: active = normalized growth mostly below about 0.91 (no sharp cut-off); inconclusive = no clear call, values can overlap the other calls; inactive = mostly above about 0.92. This is one part of the list.

Experiment: chemical genetic growth profiling, strain panel (AID 1159580);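 also: tested at 20 µM; growth read once vehicle control cultures reached saturation at 30 °C; 1 = growth at the plate median or of vehicle wells; lower values mean less growth of the strain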
Settings: S. cerevisiae deletion strains, growth OD

Measured: normalized growth

C=C1C2CC[C@H]3[C@]4(C)C[C@H](OC5OC(CO)C(OS(=O)(=O)O)C(OS(=O)(=O)O)C5OC(=O)CC(C)C)C[C@@H](C(=O)O)[C@H]4CC[C@]3(C2)[C@H]1O (some centres undefined)
inactive: locus YAL013W, strain DEP1, active compounds read low 1.01 | locus YAL021C, strain ccr4, active compounds read low 0.974 | locus YAL026C, strain drs2, active compounds read low 1.01 | locus YAL030W, strain snc1, active compounds read low 1.01 | locus YBL061C, strain skt5, active compounds read low 1.01 | locus YBR009C, strain hhf1, active compounds read low 1.02 | locus YBR021W, strain FUR4, active compounds read low 1.02 | locus YBR023C, strain chs3, active compounds read low 1.01 | locus YBR171W, strain sec66, active compounds read low 1.01 | locus YBR229C, strain ROT2, active compounds read low 1.01 | locus YBR231C, strain swc5, active compounds read low 1.02 | locus YBR279W, strain paf1, active compounds read low 1.01 | locus YCL011C, strain gbp2, active compounds read low 1.01 | locus YCL016C, strain dcc1, active compounds read low 1 | locus YCL029C, strain bik1, active compounds read low 0.983 | locus YCL061C, strain MRC1, active compounds read low 1.01 | locus YCL069W, strain vba3, active compounds read low 1.02 | locus YCR088W, strain abp1, active compounds read low 1.01 | locus YDL005C, strain med2, active compounds read low 1 | locus YDL035C, strain GPR1, active compounds read low 1.01 | locus YDL040C, strain nat1, active compounds read low 1 | locus YDL074C, strain BRE1, active compounds read low 1.04 | locus YDL101C, strain DUN1, active compounds read low 1.02 | locus YDL134C, strain PPH21, active compounds read low 1.01 | locus YDL185W, strain tfp1, active compounds read low 0.986 | locus YDL192W, strain arf1, active compounds read low 0.986 | locus YDR001C, strain nth1, active compounds read low 1.01 | locus YDR069C, strain doa4, active compounds read low 1.02 | locus YDR101C, strain arx1, active compounds read low 0.979 | locus YDR137W, strain rgp1, active compounds read low 1.01 | locus YDR150W, strain NUM1, active compounds read low 1.01 | locus YDR159W, strain sac3, active compounds read low 1.01 | locus YDR162C, strain NBP2, active compounds read low 1.04 | locus YDR195W, strain ref2 0.999 | locus YDR297W, strain sur2, active compounds read low 1.01 | locus YDR318W, strain mcm21, active compounds read low 0.978 | locus YDR334W, strain swr1, active compounds read low 1.01 | locus YDR335W, strain msn5, active compounds read low 1.01 | locus YDR388W, active compounds read low 0.988 | locus YDR392W, strain spt3, active compounds read low 0.942 | locus YDR502C, strain sam2, active compounds read low 0.994 | locus YEL003W, strain gim4, active compounds read low 1.01 | locus YEL037C, strain rad23, active compounds read low 1.01 | locus YEL061C, strain CIN8 (second series), active compounds read low 1 | locus YEL061C, strain CIN8, active compounds read low 1 | locus YER015W, strain faa2, active compounds read low 1.01 | locus YER016W, strain bim1, active compounds read low 1.01 | locus YER110C, active compounds read low 0.975 | locus YER111C, strain swi4, active compounds read low 1.01 | locus YER155C, strain BEM2 (second series), active compounds read low 1.02 | locus YER155C, strain BEM2, active compounds read low 1.02 | locus YER167W, strain BCK2, active compounds read low 1 | locus YFR010W, strain ubp6, active compounds read low 1.01 | locus YGL078C, strain dbp3, active compounds read low 0.978 | locus YGL086W, strain mad1, active compounds read low 0.972 | locus YGL167C, strain pmr1, active compounds read low 1.01 | locus YGL173C, strain kem1, active compounds read low 1.01 | locus YGL227W, strain vid30, active compounds read low 1.01 | locus YGL240W, strain doc1, active compounds read low 1.03 | locus YGL248W, strain PDE1, active compounds read low 1.01 | locus YGL253W, strain hxk2, active compounds read low 1.01 | locus YGR078C, strain PAC10, active compounds read low 1.03 | locus YGR135W, strain pre9, active compounds read low 0.987 | locus YGR229C, strain SMI1, active compounds read low 1.02 | locus YGR252W, strain gcn5, active compounds read low 1.02 | locus YHR013C, strain ard1, active compounds read low 0.999 | locus YHR027C, strain rpn1, active compounds read low 1.01 | locus YHR030C, strain SLT2, active compounds read low 1 | locus YHR079C, strain IRE1 (second series), active compounds read low 0.987 | locus YHR094C, strain hxt1, active compounds read low 0.988 | locus YHR129C, strain ARP1, active compounds read low 1.01 | locus YHR142W, strain chs7, active compounds read low 0.985 | locus YHR200W, strain rpn10, active compounds read low 0.996 | locus YIL066C, strain RNR3, active compounds read low 1.02 | locus YIL073C, strain SPO22, active compounds read low 0.966 | locus YIL125W, strain kgd1, active compounds read low 0.97 | locus YIR030C, strain dcg1, active compounds read low 0.99 | locus YJL092W, strain hpr5, active compounds read low 1.01 | locus YJL095W, strain BCK1 (second series), active compounds read low 1.01 | locus YJL095W, strain BCK1, active compounds read low 1.02 | locus YJL115W, strain asf1, active compounds read low 1.01 | locus YJL129C, strain trk1, active compounds read low 1.01 | locus YJL134W, strain LCB3, active compounds read low 1.01 | locus YJL154C, strain vps35, active compounds read low 1.01 | locus YJL164C, strain tpk1, active compounds read low 1 | locus YJL166W, strain qcr8, active compounds read low 1 | locus YJL168C, strain set2, active compounds read low 0.985 | locus YJL187C, strain SWE1 (second series), active compounds read low 1.02 | locus YJL187C, strain SWE1, active compounds read low 1.02
